ATXN viability – cell viability loss in ATXN counter-screen | S2 cells (HEK-293 line with an ATXN2-luciferase reporter) viability, CellTiter-Fluor protease fluorescence, 24 h | 400,000 compounds, 0.49% hits | Potency, µM (doses to about 56.7 µM), actives largely listed as cytotoxic; further: nearly all actives have a fitted effect of over 40% in size
HepG2 viability – counter-screen for TGF-b inhibitors: cytotoxicity in HepG2 cells; HepG2 CAGA-GFP viability, ATP luminescence, 18 h; 410,000 compounds, 0.76% hits; Potency, µM (top dose mostly 46.1 µM), hits mostly cytotoxic; AID 588856
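CellTiter-Glo luminescence gave cytotoxicity after 18 hours at 37 degrees C. The cells were HepG2 CAGA-GFP in 1% FBS DMEM, stimulated with 500 pg/mL TGF-beta after compound addition. %Activity was normalised to no-cell wells (complete cell-killing) and DMSO (no toxicity), and curves were fitted and classified.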
A549 tox – A549 cytotoxicity, counter-screen for Nrf2 inhibitors; A549 ARE-Fluc cells, CellTiter-Fluor viability, 18-24 h; Potency, µM (titrated, usually from 46 µM), actives largely listed as inhibitors; 390,000 compounds, 0.16% hits; AID 504648
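Cytotoxicity counterscreen: CellTiter-Fluor fluorescence was measured in A549 ARE_Fluc cells after 18-24 h of compound exposure in a concentration series. The subsequent BugLite luminescent read reports ARE-luciferase activity.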
ATXN2 expr inh – inhibitors of ATXN2 expression. Potency, µM (series often up to 57 µM), actives largely listed as inhibitors. HEK-293 ATXN2-luciferase reporter, luminescence, 24 h. 360,000 compounds, 0.72% hits; further: nearly all actives have a fitted effect of over 55% in size
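ATXN2-luciferase reporter cells (luciferase flanked by upstream and downstream ATXN2 gene portions) were treated 24 h at 37 °C with compounds at up to 57 uM. SteadyGlo luminescence gave expression; GF-AFC fluorescence gave viability.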
TGFb SMAD3 inh – inhibitors of TGF-b signaling. 410,000 compounds, 1.2% hits. HepG2 CAGA-GFP TGF-b/SMAD3 reporter, GFP fluorescence, 18 h; TGF-beta stimulated, 500 pg/mL final. AID 588855. Potency, µM (top dose mostly 46.1 µM), hits mostly inhibitors; further: nearly all actives have a fitted effect of over 65% in size
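Inhibition was scored as loss of TGF-beta-induced (500 pg/mL final, 18 hours, 37 degrees C) GFP in HEPG2 cells carrying a CAGA-GFP reporter, in DMEM with 1% FBS. Well GFP was summed per cell; Activity was normalised to unstimulated and stimulated DMSO wells, then concentration-response fitting.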
Nrf2 inh – inhibitors of Nrf2 signaling. A549 ARE-Fluc reporter, luciferase luminescence, 18-24 h. Potency, µM (top dose mostly 46 µM), usual class: inhibitors. 360,000 compounds, 2.1% hits. AID 504444; further: nearly all actives have a fitted effect of over 60% in size
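Concentration-response testing used A549 ARE_Fluc cells at 5000 cells/well. Following an 18-24 h compound incubation, viability was read by fluorescence (Ex 405/Em 525) and luciferase output by luminescence.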
Hits are given with their value; n = inactive; u = inconclusive; x = no result given; ! = not confirmed by another sample; [ ] = another dose, or the depositor's remark. Compounds with a hit are over-represented: about 3.8% of the library has one in this group of screens. The call rests on the fitted dose curve; in most records, active means well fitted curve in the direction sought with a large enough effect; inconclusive means small, poorly fitted or top-dose-only effect, or another doubt; inactive means no such curve, though single readings can be large; an effect the other way counts as inactive or inconclusive.

SMILES	ATXN viability	HepG2 viability	A549 tox	ATXN2 expr inh	TGFb SMAD3 inh	Nrf2 inh
CN(C)S(=O)(=O)c1cccc(CSCc2cccc(S(=O)(=O)N(C)C)c2)c1	n	n	n	u	n	6.5µM
O=C(CCS(=O)(=O)c1ccccc1)Nc1ncc([N+](=O)[O-])s1	n	n	n	n	15.8µM	n
Cn1c2ccccc2c2nnc(SCC(=O)Nc3cccc(O)c3)nc21	u	n	n	x	n	u
CCc1ccc(OCC2c3cc(OC)c(OC)cc3CCN2C(=S)NC)cc1 (stereo not drawn)	n	n	n	x	u	18.4µM
COc1cccc(NC(=O)c2ccc(CNS(=O)(=O)c3ccc4c(c3)C(C)(C)C(=O)N4C)cc2)c1	x	n	n	x	n	16.4µM
CC1(C)C(=O)C=CC(=O)C(C)(C)C(=O)C=CC(=O)C(C)(C)C2=CC=C(O2)C(C)(C)C(=O)C=CC1=O	x	n	n	25µM	n	n
O=C1C(Cl)=C(N2CCN(c3ccccc3[N+](=O)[O-])CC2)C(=O)c2ccccc21	u	n	n	n	11µM	n
O=C(Nc1nccs1)c1ccc(S(=O)(=O)NCc2cccs2)cc1	n	10µM	n	n	u	n
CSc1ccc(NC(=O)N2CCC(C(=O)c3ccc(F)cc3)CC2)cc1	n	n	n	n	n	16µM
Cc1c(CN2CCC(CO)(Cc3cccc(C(F)(F)F)c3)CC2)c2ccccc2n1C	x	25.1µM	n	35.5µM	u	n
CN(CCCc1cnc[nH]1)C(=S)NCCCN(Cc1ccc(Cl)cc1)c1ccc(Br)cn1	x	n	n	x	7.1µM	n
CCN(CCCNC(=O)CN1N=C(c2ccc(C)cc2)CCC1=O)c1ccccc1	x	n	n	x	u	x
Cc1ccc2nccnc2c1	x	5.6µM	x	x	8.9µM	x
CC(=O)N1CCCc2cc(S(=O)(=O)N(C)CC(=O)Nc3ccc(F)c(Cl)c3)ccc21	n	n	n	u	n	x
CCc1ccc(O)c(CNCCNCc2cc(CC)ccc2O)c1	u	16µM	n	u	u	n
O=C(CNCc1ccccc1Cl)Nc1cc(S(=O)(=O)N2CCOCC2)ccc1Cl	n	n	n	n	n	16µM
CCS(=O)(=O)Nc1ccc(-c2cc(-c3ccccc3)c3cc(C)ccc3n2)cc1	n	n	u	n	u	23µM
COc1cccc(C(c2nnnn2C2CCCC2)N2CCN(C/C=C/c3ccccc3)CC2)c1OC (stereo not drawn)	x	n	x	u	u	x
Cc1ccc(Cl)cc1NC(=O)CCCN1C(=O)CCn2nc(-c3cn(C)c4ccccc34)cc21	n	n	n	n	u	x
COCc1ccc(C(=O)NC2CCCc3c2cnn3-c2ccc(C)c(C)c2)o1 (stereo not drawn)	n	n	n	u	n	15µM
Cc1cccc(N2CCN(C(=O)Cn3ccc4ccccc4c3=O)CC2)c1C	n	n	n	n	n	17.8µM
O=c1c2ccc(F)cc2sn1-c1ccccc1	20µM	n	x	u	11µM	x
O=S1(=O)C=C(Sc2nc3ccccc3s2)c2ccccc21	7.1µM	11µM	23µM	u	2.8µM	18µM
CN(C)c1ccc(-c2nc(-c3ccccn3)no2)cc1[N+](=O)[O-]	n	n	n	n	n	n
CCn1cc([N+](=O)[O-])c(C(=O)N2N=C(c3ccc4ccccc4c3)CC2c2cc(Br)ccc2O)n1 (stereo not drawn)	n	n	u	u	20µM	u
SMILES	ATXN viability	HepG2 viability	A549 tox	ATXN2 expr inh	TGFb SMAD3 inh	Nrf2 inh
CC1(C(=O)Nc2ccc3c(c2)OCCO3)CCN1C(=O)c1cccc(F)c1 (stereo not drawn)	n	n	x	n	n	x
COc1ccccc1N1CCN(C(=O)c2ccc3c(c2)N(Cc2ccccc2)C(=O)c2ccccc2S3(=O)=O)CC1	x	n	n	x	x	n
Clc1cccc2c1Sc1ccccc1CC2N1CCNCC1 (stereo not drawn)	u	n	n	u	u	n
N#Cc1ccc(-c2cccnc2)nc1SCc1ccc(Cl)cc1Cl	u	n	n	n	n	n
Cc1ccc(Cl)cc1N1CCN(C(=O)c2ccc(CS(=O)Cc3ccc(Cl)cc3)o2)CC1 (stereo not drawn)	n	n	n	n	u	u
CCCCC(=O)Nc1ccc(C(=O)Nc2ccc(OC)cc2[N+](=O)[O-])cc1	u	n	u	u	n	20.6µM
COc1cc(C(=O)N/N=C/c2cn(Cc3ccccc3)c3ccccc23)ccc1O	n	n	n	n	n	u
CCN(CC)CCCNc1cc(C)nc2cc(-c3cccs3)nn12	u	n	n	n	n	u
C[N+]1(C)CCN(CC(O)(c2ccccc2)C2CCCCC2)CC1 (stereo not drawn)	n	x	x	x	x	x
Cc1cccc(Cn2nc(C(C)(C)C)cc2C(=O)Nc2ccc(F)cc2)c1	u	13µM	u	u	u	u
CCCCC[n+]1cccc2c3ccccc3ccc21	n	n	u	u	u	u
CC1(C)CCC[C@@]2(C)[C@@H]1CC[C@@]1(C)OC(=O)C[C@H]21	x	x	x	n	x	x
COc1ccccc1NC(=O)CSc1nnc(NC(=O)C2CC2)s1	n	n	n	n	n	n
CCn1c(O)c(N=NC(=O)CNC(=O)c2cccnc2)c2ccccc21	n	n	x	x	n	x
CCCCCCCCNC(C)C(O)c1ccc(SC(C)C)cc1 (stereo not drawn)	u	n	n	25.1µM!	u	n
O=C(Nc1ccc(Cl)c(Cl)c1)N1N=CCC1c1ccccc1 (stereo not drawn)	n	n	u	n[11.3 µM]	n	16.4µM
CC1(C)N=C(Nc2nc3ccccc3o2)NC2=C1C(=O)CCC2	x	x	n	x	x	u
N=C1N(c2ccccc2)C(=S)C(=Nc2ccccc2)N1c1ccccc1	n	n	n	n	1.6µM	n
CS(=O)(=O)c1cccc(NC(=O)C2CC2)c1	n	n	n	n	n	n
CC1CCN(S(=O)(=O)c2cc3c4c(c2)CC(=O)N4CCC3)CC1	x	n	n	x	u	x
Cc1ccc(NS(=O)(=O)c2cc(NC(=O)c3ccc4c(c3)NC(=O)CS4)ccc2C)c(C)c1	u	n	u	u	u	18µM
CCC(C)NC(=O)Cn1ncc2c(C)n(Cc3ccc(F)cc3)c(C)c2c1=O (stereo not drawn)	x	n	n	x	n	u
CNC(=O)C1CCC(Cn2c(=O)c3sccc3n(CC(=O)NCc3ccccc3)c2=O)CC1 (stereo not drawn)	u	n	n	n	u	u
Fc1c(F)c(F)c(N/N=C/c2c[nH]c3ccccc23)c(F)c1F	u	n	n	n	u	n
C[C@@H](CSc1ccc(Br)cc1)CN1CC[C@H](NC(=O)OCc2ccccc2)CCC1=O	u	n	n	n	11.2µM	u
Cc1ccc(S(=O)(=O)N2CCCCC2C(=O)Nc2ccc(N(C)C)cc2)cc1 (stereo not drawn)	n	n	n	n	n	n
COc1ccc(CCn2c(C)cc(C(=O)CSc3nc(N)cc(=O)[nH]3)c2C)cc1	n	n	n[1.84 µM]	u	n	18µM
